# According to PMC7862700, “An all-to-all approach to the identification of sequence-specific readers for epigenetic DNA modifications on cytosine”:
# Assays:
# Experiment in all cases: DAPPL (digital affinity profiling via proximity ligation, sequencing); 10 mM Tris-HCl pH 7.5, 50 mM NaCl, 1 mM DTT, 4% glycerol, room temperature, 30 min; GST-TFs on glutathione beads, 16-mer random dsDNA library, 0.1% formaldehyde crosslink after washing; high values mean tight binding
# FEV = target: T1, FEV (Homo sapiens, UniProt Q99581 1-238); settings: protein: recombinant; tags: N-terminal GST; dsDNA, one strand shown
# T1 sequence: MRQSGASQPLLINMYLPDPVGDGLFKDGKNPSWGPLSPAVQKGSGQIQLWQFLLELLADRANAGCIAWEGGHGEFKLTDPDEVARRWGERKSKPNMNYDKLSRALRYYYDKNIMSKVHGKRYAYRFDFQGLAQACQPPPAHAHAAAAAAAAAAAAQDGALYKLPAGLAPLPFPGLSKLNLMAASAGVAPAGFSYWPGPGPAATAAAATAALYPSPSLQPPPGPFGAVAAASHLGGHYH
# How it was run: (§1)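 Human transcription factors carrying a GST fusion were produced in yeast, bound to glutathione beads, tagged with DNA barcodes and pooled together with a tag-only sample. Each pool was held with 200 nmole of a random double-stranded 16-mer DNA library in Tris/NaCl/DTT/glycerol buffer for 30 min at room temperature, then washed, crosslinked in 0.1% formaldehyde, proximity-ligated with BsaI/T4 ligase (1 h, 37 °C), PCR-amplified and sequenced on an Illumina NextSeq500. Binding signal is the read frequency of each hexamer for a given factor divided by its frequency in the tag-only sample.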
# ETV5 = ETV5 (Homo sapiens, UniProt P41161 1-510); settings: protein: recombinant; tags: N-terminal GST; dsDNA, one strand shown
# How it was run: as §1
# HSF1 = HSF1 (Homo sapiens, UniProt Q00613 1-529); settings: protein: recombinant; tags: N-terminal GST; chain copies: 3; dsDNA, one strand shown
# How it was run: as §1
# SPIC = target: T2, SPIC (Homo sapiens, UniProt Q8N5J4 1-248); settings: protein: recombinant; tags: N-terminal GST; dsDNA, one strand shown
# T2 sequence: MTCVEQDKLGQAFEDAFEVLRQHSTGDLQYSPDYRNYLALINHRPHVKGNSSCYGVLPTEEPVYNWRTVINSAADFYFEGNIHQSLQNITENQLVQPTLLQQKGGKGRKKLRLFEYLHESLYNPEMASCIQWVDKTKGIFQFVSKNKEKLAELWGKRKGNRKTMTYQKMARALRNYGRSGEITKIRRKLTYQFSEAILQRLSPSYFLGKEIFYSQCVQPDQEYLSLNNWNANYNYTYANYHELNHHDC
# How it was run: as §1
# ELF4 = ELF4 (Homo sapiens, UniProt Q99607 1-663); settings: protein: recombinant; tags: N-terminal GST; dsDNA, one strand shown
# How it was run: as §1
# ELK4 = target: T3, ELK4 (Homo sapiens, UniProt P28324-2 1-405); settings: protein: recombinant; tags: N-terminal GST; dsDNA, one strand shown
# T3 sequence: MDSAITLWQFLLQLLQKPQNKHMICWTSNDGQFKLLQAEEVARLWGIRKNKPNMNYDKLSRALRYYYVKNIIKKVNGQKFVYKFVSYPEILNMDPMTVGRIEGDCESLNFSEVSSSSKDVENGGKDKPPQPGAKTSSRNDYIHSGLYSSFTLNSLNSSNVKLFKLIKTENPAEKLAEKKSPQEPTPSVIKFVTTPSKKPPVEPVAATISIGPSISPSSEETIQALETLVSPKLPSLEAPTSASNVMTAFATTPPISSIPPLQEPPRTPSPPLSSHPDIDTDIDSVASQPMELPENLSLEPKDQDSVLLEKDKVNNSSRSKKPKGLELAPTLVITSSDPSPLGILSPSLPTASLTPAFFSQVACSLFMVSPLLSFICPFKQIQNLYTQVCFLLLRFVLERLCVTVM
# How it was run: as §1
# ETV2 = target: T4, ETV2 (Homo sapiens, UniProt O00321 1-342); settings: protein: recombinant; tags: N-terminal GST; dsDNA, one strand shown
# T4 sequence: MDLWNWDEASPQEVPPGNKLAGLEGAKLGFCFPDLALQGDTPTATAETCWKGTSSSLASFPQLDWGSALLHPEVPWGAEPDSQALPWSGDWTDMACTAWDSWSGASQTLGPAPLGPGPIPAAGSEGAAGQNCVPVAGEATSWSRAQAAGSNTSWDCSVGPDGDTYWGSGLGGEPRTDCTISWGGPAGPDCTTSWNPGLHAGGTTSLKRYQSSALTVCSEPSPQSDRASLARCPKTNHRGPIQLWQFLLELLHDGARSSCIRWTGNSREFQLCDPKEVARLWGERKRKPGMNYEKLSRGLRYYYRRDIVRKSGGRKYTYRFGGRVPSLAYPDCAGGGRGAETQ
# How it was run: as §1
# ELF3 = target: T5, ELF3 (Homo sapiens, UniProt P78545 1-371); settings: protein: recombinant; tags: N-terminal GST; dsDNA, one strand shown
# T5 sequence: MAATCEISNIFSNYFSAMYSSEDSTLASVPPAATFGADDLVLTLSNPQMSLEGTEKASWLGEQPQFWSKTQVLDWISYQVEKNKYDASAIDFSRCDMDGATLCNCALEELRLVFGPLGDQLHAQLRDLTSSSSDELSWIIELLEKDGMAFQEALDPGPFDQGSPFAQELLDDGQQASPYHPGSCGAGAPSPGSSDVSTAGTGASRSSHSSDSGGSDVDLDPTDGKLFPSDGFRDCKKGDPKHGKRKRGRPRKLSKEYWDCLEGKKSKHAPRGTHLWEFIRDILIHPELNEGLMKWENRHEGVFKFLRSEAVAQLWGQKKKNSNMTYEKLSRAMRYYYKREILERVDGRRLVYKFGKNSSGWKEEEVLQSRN
# How it was run: as §1
# CRX = CRX (Homo sapiens, UniProt O43186 1-299); settings: protein: recombinant; tags: N-terminal GST; dsDNA, one strand shown
# How it was run: as §1
# ETV1 = ETV1 (Homo sapiens, UniProt P50549 1-477); settings: protein: recombinant; tags: N-terminal GST; dsDNA, one strand shown
# How it was run: as §1
# ERF = target: T6, ERF (Homo sapiens, UniProt P50548 1-548); settings: protein: recombinant; tags: N-terminal GST; dsDNA, one strand shown
# T6 sequence: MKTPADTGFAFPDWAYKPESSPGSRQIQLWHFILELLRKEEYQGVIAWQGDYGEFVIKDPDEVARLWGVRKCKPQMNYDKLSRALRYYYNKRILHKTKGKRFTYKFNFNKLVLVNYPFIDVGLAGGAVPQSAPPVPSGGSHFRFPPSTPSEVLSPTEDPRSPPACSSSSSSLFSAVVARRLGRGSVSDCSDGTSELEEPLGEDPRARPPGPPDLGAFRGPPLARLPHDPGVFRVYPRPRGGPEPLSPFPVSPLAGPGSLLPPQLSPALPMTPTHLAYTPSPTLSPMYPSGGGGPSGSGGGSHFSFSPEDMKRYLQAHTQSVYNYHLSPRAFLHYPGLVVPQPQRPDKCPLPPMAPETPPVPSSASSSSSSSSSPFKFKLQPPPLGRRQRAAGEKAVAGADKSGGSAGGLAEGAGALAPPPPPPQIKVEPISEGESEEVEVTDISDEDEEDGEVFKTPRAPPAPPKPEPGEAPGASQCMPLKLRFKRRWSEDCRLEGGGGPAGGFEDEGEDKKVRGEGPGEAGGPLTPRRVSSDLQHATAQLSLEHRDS
# How it was run: as §1
# ETV3L = target: T7, ETV3L (Homo sapiens, UniProt Q6ZN32 1-361); settings: protein: recombinant; tags: N-terminal GST; dsDNA, one strand shown
# T7 sequence: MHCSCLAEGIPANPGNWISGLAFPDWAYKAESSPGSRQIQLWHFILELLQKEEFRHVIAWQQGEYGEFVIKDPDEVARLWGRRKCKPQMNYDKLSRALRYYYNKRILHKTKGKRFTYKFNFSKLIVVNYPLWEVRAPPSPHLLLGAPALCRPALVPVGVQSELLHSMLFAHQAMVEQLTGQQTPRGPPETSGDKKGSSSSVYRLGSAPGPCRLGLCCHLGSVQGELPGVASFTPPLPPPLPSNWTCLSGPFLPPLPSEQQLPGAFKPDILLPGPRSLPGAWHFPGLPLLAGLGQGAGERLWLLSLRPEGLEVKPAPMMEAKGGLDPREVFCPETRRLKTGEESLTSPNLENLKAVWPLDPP
# How it was run: as §1
# ETS2 = target: T8, ETS2 (Homo sapiens, UniProt P15036 1-469); settings: protein: recombinant; tags: N-terminal GST; dsDNA, one strand shown
# T8 sequence: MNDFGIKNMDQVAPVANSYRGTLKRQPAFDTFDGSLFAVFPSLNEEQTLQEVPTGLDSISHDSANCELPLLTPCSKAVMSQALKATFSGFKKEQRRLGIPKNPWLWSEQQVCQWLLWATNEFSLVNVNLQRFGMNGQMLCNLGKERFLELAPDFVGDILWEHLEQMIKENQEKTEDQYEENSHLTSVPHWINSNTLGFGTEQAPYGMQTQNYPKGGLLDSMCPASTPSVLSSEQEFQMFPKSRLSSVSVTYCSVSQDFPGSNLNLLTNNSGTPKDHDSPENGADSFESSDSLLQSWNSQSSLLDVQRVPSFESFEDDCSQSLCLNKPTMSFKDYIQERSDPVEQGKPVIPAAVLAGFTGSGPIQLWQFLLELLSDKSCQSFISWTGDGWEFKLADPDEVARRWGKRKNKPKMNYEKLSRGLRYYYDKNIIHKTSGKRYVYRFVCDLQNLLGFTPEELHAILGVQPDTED
# How it was run: as §1
# SPDEF = target: T9, SPDEF (Homo sapiens, UniProt O95238 1-335); settings: protein: recombinant; tags: N-terminal GST; dsDNA, one strand shown
# T9 sequence: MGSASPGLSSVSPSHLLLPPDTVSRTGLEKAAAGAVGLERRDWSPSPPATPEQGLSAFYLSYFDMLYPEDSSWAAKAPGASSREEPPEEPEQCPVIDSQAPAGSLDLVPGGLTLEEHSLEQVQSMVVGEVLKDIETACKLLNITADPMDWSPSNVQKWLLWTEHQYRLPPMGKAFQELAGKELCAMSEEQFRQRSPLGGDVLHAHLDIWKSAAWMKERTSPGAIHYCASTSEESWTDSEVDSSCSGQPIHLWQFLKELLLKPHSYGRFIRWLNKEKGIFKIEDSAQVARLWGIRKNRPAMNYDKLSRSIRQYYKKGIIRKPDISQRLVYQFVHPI
# How it was run: as §1
# ETV7 = target: T10, ETV7 (Homo sapiens, UniProt Q9Y603 1-341); settings: protein: recombinant; tags: N-terminal GST; dsDNA, one strand shown
# T10 sequence: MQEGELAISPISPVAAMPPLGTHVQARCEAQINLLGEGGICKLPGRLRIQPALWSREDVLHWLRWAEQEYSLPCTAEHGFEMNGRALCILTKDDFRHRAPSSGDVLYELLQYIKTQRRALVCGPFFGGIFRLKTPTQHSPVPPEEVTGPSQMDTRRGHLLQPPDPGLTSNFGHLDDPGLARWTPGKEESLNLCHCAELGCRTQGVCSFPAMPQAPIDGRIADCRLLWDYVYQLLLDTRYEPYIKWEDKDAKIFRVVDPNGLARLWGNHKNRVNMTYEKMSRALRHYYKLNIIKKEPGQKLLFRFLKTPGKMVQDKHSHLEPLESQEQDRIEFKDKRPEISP
# How it was run: as §1
# ELF5 = target: T11, ELF5 (Homo sapiens, UniProt Q9UKW6-2 1-255); settings: protein: recombinant; tags: N-terminal GST; dsDNA, one strand shown
# T11 sequence: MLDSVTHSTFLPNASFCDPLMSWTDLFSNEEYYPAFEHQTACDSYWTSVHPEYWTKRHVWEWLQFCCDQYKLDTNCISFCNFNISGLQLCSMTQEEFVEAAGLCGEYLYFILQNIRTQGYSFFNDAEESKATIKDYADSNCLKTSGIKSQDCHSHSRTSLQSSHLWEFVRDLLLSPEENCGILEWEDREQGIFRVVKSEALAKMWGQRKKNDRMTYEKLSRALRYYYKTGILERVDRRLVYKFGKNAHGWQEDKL
# How it was run: as §1
# ETV3 = target: T12, ETV3 (Homo sapiens, UniProt P41162-2 1-143); settings: protein: recombinant; tags: N-terminal GST; dsDNA, one strand shown
# T12 sequence: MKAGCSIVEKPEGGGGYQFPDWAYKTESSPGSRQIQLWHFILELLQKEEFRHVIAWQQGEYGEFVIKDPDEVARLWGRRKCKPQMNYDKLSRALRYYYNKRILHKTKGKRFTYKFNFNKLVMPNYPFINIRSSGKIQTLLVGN
# How it was run: as §1
# ETV6 = ETV6 (Homo sapiens, UniProt P41212 1-452); settings: protein: recombinant; tags: N-terminal GST; dsDNA, one strand shown
# How it was run: as §1
# Sequence of ETV5 (P41161 whole entry): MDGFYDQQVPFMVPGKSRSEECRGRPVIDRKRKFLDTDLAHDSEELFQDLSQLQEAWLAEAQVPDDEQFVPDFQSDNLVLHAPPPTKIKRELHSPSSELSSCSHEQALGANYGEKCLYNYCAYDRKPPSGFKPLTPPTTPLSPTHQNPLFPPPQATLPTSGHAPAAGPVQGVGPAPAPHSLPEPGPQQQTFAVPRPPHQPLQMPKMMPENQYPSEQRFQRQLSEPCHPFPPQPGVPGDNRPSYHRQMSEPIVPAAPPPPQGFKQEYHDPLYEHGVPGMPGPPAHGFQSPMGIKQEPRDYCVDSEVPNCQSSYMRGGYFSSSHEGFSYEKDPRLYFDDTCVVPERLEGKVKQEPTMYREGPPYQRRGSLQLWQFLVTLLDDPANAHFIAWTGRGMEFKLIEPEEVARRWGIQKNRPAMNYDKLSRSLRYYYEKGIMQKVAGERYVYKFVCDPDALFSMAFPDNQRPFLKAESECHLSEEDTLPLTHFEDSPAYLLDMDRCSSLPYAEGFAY
# Sequence of ETV6 (P41212 whole entry): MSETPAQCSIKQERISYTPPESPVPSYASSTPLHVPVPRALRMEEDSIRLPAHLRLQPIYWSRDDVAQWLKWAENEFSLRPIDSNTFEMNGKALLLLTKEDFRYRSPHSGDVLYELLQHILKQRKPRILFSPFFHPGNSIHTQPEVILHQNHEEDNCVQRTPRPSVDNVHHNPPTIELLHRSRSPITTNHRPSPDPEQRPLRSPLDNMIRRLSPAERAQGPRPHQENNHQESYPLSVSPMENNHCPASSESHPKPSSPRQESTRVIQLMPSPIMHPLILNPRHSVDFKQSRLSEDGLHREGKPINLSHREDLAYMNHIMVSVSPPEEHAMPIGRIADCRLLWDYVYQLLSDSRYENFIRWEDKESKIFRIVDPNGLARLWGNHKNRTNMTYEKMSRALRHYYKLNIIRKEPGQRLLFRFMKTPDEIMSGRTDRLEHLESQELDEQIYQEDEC
# Sequence of HSF1 (Q00613 whole entry): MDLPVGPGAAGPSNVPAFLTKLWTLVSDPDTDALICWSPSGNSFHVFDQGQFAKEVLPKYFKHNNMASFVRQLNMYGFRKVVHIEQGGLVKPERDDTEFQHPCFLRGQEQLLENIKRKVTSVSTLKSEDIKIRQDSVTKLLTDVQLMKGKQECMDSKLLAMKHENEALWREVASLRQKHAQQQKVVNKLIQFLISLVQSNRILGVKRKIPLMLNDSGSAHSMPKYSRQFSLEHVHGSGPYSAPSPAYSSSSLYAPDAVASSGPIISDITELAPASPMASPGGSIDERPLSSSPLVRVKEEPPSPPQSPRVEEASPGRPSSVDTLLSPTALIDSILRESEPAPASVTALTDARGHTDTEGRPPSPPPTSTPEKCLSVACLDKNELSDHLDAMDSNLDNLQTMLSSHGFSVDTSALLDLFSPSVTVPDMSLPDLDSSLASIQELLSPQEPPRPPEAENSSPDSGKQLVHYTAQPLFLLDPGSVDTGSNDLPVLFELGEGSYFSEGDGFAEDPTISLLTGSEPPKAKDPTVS
# Sequence of ELF4 (Q99607 whole entry): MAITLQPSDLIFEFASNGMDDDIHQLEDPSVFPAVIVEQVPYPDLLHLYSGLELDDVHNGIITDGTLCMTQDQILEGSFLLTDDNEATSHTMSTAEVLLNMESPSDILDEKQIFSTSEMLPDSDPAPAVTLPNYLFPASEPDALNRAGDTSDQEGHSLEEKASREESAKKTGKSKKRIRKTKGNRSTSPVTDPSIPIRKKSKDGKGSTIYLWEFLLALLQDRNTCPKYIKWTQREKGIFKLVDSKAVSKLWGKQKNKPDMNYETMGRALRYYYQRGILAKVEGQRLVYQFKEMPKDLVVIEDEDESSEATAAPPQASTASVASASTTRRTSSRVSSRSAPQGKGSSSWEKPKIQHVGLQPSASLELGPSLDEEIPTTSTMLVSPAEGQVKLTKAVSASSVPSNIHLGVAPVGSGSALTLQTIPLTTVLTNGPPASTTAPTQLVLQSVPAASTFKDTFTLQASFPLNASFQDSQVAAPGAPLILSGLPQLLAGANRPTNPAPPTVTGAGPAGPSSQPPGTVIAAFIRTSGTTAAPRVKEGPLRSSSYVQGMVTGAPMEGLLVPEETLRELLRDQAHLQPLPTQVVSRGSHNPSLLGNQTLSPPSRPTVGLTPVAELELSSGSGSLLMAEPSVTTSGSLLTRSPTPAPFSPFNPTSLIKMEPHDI
# Sequence of ETV1 (P50549 whole entry): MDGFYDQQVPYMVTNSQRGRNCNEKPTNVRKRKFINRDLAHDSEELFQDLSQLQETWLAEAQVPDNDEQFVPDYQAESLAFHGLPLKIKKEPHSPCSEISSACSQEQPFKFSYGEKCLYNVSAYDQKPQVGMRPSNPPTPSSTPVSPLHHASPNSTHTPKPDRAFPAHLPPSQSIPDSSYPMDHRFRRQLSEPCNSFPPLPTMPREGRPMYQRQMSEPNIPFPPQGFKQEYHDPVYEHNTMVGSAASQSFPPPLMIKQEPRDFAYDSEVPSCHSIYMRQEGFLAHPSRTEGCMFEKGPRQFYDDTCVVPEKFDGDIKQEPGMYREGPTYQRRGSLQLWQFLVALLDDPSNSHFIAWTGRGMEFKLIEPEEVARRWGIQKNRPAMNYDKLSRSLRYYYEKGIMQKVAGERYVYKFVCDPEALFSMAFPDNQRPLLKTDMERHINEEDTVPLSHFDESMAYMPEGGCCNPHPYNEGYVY
# Sequence of CRX (O43186 whole entry): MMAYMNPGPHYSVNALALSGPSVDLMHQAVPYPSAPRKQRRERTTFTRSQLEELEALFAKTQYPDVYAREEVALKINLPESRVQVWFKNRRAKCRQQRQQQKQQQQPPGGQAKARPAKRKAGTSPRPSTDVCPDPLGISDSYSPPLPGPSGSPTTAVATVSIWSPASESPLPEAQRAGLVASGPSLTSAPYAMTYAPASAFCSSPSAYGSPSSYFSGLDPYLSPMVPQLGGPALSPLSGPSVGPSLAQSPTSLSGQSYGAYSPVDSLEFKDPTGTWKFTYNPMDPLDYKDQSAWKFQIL
sequence,measurement,setting,value
AAACGC,binding signal,FEV,"1.21 fold enrichment (6-mer frequency, TF over GST control)"
same,binding signal,ETV5,"1.28 fold enrichment (6-mer frequency, TF over GST control)"
same,binding signal,HSF1,"1.05 fold enrichment (6-mer frequency, TF over GST control)"
same,binding signal,SPIC,"1.29 fold enrichment (6-mer frequency, TF over GST control)"
same,binding signal,ELF4,"1.2 fold enrichment (6-mer frequency, TF over GST control)"
same,binding signal,ELK4,"1.27 fold enrichment (6-mer frequency, TF over GST control)"
same,binding signal,ETV2,"1.38 fold enrichment (6-mer frequency, TF over GST control)"
same,binding signal,ELF3,"1.21 fold enrichment (6-mer frequency, TF over GST control)"
same,binding signal,CRX,"1.04 fold enrichment (6-mer frequency, TF over GST control)"
same,binding signal,ETV1,"1.31 fold enrichment (6-mer frequency, TF over GST control)"
same,binding signal,ERF,"1.24 fold enrichment (6-mer frequency, TF over GST control)"
same,binding signal,ETV3L,"1.18 fold enrichment (6-mer frequency, TF over GST control)"
same,binding signal,ETS2,"1.22 fold enrichment (6-mer frequency, TF over GST control)"
same,binding signal,SPDEF,"1.24 fold enrichment (6-mer frequency, TF over GST control)"
same,binding signal,ETV7,"1.17 fold enrichment (6-mer frequency, TF over GST control)"
same,binding signal,ELF5,"1.33 fold enrichment (6-mer frequency, TF over GST control)"
same,binding signal,ETV3,"1.3 fold enrichment (6-mer frequency, TF over GST control)"
same,binding signal,ETV6,"1.35 fold enrichment (6-mer frequency, TF over GST control)"
